Compounds with a hit are over-represented: about 2.6% of the library has one in this group of screens.
Cruzain Triton: cruzain (T. cruzi) inhibition with detergent. 200,000 compounds, 0.43% hits. purified cruzain, Z-FR-AMC fluorescence, 0.01% Triton. P25779. Potency, µM, for the others: max response, negative = inhibition, usual class: inhibitors;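 also: plate controls were neutral wells for no effect and buffer without enzyme for full effect; nearly all actives have a fitted effect of over 40% in size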
Target sequence (P25779 123-467 limits assumed): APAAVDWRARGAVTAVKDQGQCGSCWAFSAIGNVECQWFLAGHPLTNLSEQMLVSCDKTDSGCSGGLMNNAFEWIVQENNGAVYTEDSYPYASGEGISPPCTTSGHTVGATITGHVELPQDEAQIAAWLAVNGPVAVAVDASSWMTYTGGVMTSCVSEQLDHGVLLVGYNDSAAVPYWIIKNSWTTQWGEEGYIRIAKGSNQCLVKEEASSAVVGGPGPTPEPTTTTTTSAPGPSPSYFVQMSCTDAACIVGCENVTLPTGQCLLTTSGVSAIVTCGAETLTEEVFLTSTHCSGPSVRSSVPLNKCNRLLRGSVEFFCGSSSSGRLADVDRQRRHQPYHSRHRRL
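Purified cruzain (1.5 nM final) was preincubated with compounds for 15 min at room temperature in 100 mM sodium acetate pH 5.5, 5 mM DTT, 0.01% Triton X-100. Reaction started with 2 uM Z-FR-AMC; AMC fluorescence change over 60 s gave activity.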
Cruzain inh noDet: inhibitors of Trypanosoma cruzi cruzain without detergent; P25779; purified cruzain, Z-FR-AMC fluorescence, no detergent; Potency, µM, without a hit: max response, negative = inhibition, usual class: inhibitors; 200,000 compounds, 2.3% hits; AID 1476;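 also: plate controls were enzyme without inhibitor for no effect and buffer without enzyme for full effect; nearly all actives have a fitted effect of over 40% in size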
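Detergent-free condition (0.00005% Triton X-100) in acetate buffer pH 5.5 with DTT. 1.5 nM enzyme and compound were pre-mixed 15 min, then 2 uM Z-FR-AMC substrate added; reaction progress from fluorescence change between first and third reads (60 s).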
* marks the source's active call; other numbers are inactive results; ? = inconclusive. Calls follow the shape of the dose curve; as a rule, active = well fitted curve in the direction sought with a large enough effect; inconclusive = small, poorly fitted or top-dose-only effect, or another doubt; inactive = no such curve, though single readings can be large; an effect the other way counts as inactive or inconclusive. Potency is read from the fitted curve at half-maximal effect.

SMILES	Cruzain Triton	Cruzain inh noDet
COc1cc(NC(=O)CCN2CCN(c3ccccc3)CC2)cc(OC)c1	-0.4%	11.3%
O=C(NC1CC(=O)N(c2cccc(F)c2)C1)c1cc2ccccc2o1 (stereo unspecified)	-3.1%	-13.1%
COCc1cc(=O)[nH]c(Sc2c(-c3ccccc3)c3ccc(Cl)cc3[nH]c2=O)n1	-2.4%	?
CCOc1ccccc1N=C1SC(CC(=O)Nc2ccc(OC)cc2OC)C(=O)N1CCC1=CCCCC1 (stereo unspecified)	-4.1%	?
O=C(NCCCc1nc2ccccc2n1Cc1ccccc1)C1CCCCC1	-6.1%	-6.9%
COc1cc(/C=C2\SC(=S)N(Nc3ccccc3)C2=O)cc(OC)c1OC	-1.1%	13.6%
Cc1cccc(N2CCN(C(=O)C3CCN(S(=O)(=O)c4c(C)noc4/C=C/c4ccccc4F)CC3)CC2C)c1 (stereo unspecified)	-6.6%	-15.8%
CC(C)COc1ccc(C(=O)Nc2cc3nn(-c4ccccc4)nc3cc2Cl)cc1	0.5%	-5.3%
Cc1cccc(N(C)c2nc3ccccc3c3nnc(C)n23)c1	-2.5%	9.4%
CCOc1ccccc1NC(=O)CN1C(=O)CC(c2ccc(C)c(C)c2)=Nc2ccccc21	-1.5%	-10.3%
Cc1ccc2cc(C#N)c(SCC(=O)NNC(=O)Cc3ccccc3)nc2c1	-2.5%	10µM*
CCC(C)NC(=O)CSc1ccc(Cl)cc1 (stereo unspecified)	-0.5%	-10.1%
COC(=O)c1ccc(C(NC(=O)c2ccccc2)[C@]2(C)C[C@H]2C2CCCCC2)cc1 (stereo partly specified)	0.9%	-15.4%
CCOC(=O)c1c(-c2ccccc2)csc1NC(=O)c1cc(-c2ccc(F)cc2)on1	-2.0%	3.4%
Cc1c(Cl)cccc1NC(=O)Cn1cc(C(=O)C2CCCCC2)c2ccccc21	-2.9%	?
CCOc1c(Br)cc(/C=N\NC(=O)c2ccccc2)cc1OC	-5.0%	-3.5%
Cc1cccc(N2CCN(C(=O)C3CCCN(S(=O)(=O)c4cccc5nsnc45)C3)CC2)c1C (stereo unspecified)	0.6%	0.6%
Cc1ccc(Cc2c(C)nn(-c3nc(C)c(C(=O)N4CCCCC4C)s3)c2C)cc1 (stereo unspecified)	-1.3%	?
Cc1ccc(N2C(=O)[C@@H]3[C@H](C2=O)C2CCCN2[C@@H]3C(=O)c2ccccc2)cc1 (stereo partly specified)	-3.6%	?
O=C(Cc1ccc(S(=O)(=O)N2CCCC2)s1)Nc1nc2c(s1)CCCC2	-16.6%	20µM*
CCCCc1cc(=O)oc2c(CN(CC)CC)c(O)c(Cl)cc12	28.2µM*	?
CC(C)(CN)CN	1.2%	10.1%
COc1ccc(CCNc2nc(-c3sc(C)nc3C)cs2)cc1OC	-7.6%	?
NC(=S)N/N=C/c1ccccc1OCCSc1ccc(Cl)cc1	1.41µM*	1µM*
COc1ccc(NC(=O)CSc2nnc(NC(=O)Nc3ccccc3)s2)cc1OC	-2.5%	9.3%
SMILES	Cruzain Triton	Cruzain inh noDet
CCOc1ccc(NC(=O)Cn2c(=O)c(CNc3ccc(OC)cc3)cc3ccc(OC)cc32)cc1	-5.2%	-22.9%
CCCCC1=CC2=C(c3ccco3)C(=O)C(C)(OC(=O)c3cccs3)C(=O)C2=CO1 (stereo unspecified)	-8.8%	-7.9%
O=C(CN1C(=O)/C(=C\c2ccc(F)cc2)Oc2ccccc21)NCc1ccco1	25.1µM*	25.1µM*
CC(C)(C)C(=O)NCCCc1nc2ccccc2n1CCCOc1ccc(Cl)cc1	-5.1%	?
CCCCn1c2ccccc2c2nnc(SCC(=O)Nc3ccc(NC(C)=O)cc3)nc21	?	20µM*
Cc1c(C(=O)NCc2cccc(Cl)c2)sc2ncnc(N(C)C3CCCCC3)c12	-3.3%	-5.9%
CCc1ccc(-n2cc(-c3ccc([N+](=O)[O-])cc3)[nH]c2=S)cc1	-4.8%	25.1µM*
CCOC(=O)CCc1nc2ccccc2[nH]1	-5.0%	-0.8%
O=C(Cn1cnc2cc([N+](=O)[O-])ccc2c1=O)Nc1ccc2c(c1)CCC2	0.5%	15.8µM*
Cc1cccc(NC(=O)CN2C(=O)S/C(=C\C(=O)Nc3ccc(Cl)cc3)C2=O)c1	-1.1%	12.6µM*
CC1(c2ccccc2)CC(C)(C)N2C(=O)/C(=C3\SC(=S)NC3=O)c3cccc1c32 (stereo unspecified)	-9.8%	7.94µM*
CCc1ccc(N2C(=O)CSC23C(=O)N(Cc2ccc(C)cc2)c2ccccc23)cc1 (stereo unspecified)	-8.6%	-25.6%
COc1ccc(Cl)cc1-n1c(/C=C/c2cccc3ccccc23)nc2ccccc2c1=O	0.5%	31.6µM*
CN(C)c1ncc2nc(-c3cc(F)cc(F)c3)c(=O)n(C)c2n1	12.5%	20µM*
CCOC(=O)Cn1c(=O)n(CC2CCCO2)c2nc(-c3cccc(C)c3)nc(C(N)=O)c21 (stereo unspecified)	-3.2%	0.0%

Assay outcomes as filed in PubChem BioAssay.
